Experimental findings from paper PMC7862700, “An all-to-all approach to the identification of sequence-specific readers for epigenetic DNA modifications on cytosine” are described below.

What all share (assay): DAPPL (digital affinity profiling via proximity ligation, sequencing); 10 mM Tris-HCl pH 7.5, 50 mM NaCl, 1 mM DTT, 4% glycerol, room temperature, 30 min; GST-TFs on glutathione beads, 16-mer random dsDNA library, 0.1% formaldehyde crosslink after washing; high values mean tight binding
In one test the target is T1, FEV (Homo sapiens, UniProt Q99581 1-238).
T1 sequence: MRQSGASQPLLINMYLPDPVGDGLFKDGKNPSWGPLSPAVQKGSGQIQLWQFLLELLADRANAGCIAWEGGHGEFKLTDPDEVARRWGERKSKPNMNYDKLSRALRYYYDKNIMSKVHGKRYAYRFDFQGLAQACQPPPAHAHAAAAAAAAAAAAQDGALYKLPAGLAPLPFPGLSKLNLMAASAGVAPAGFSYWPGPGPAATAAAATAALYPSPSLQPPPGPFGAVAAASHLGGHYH
As to conditions: protein: recombinant; tags: N-terminal GST; dsDNA, one strand shown. In outline: (§1)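 Each value of binding signal is a hexamer's read frequency for a factor divided by the same hexamer's frequency in the tag-only sample. Barcoded, bead-captured GST fusions of human transcription factors made in yeast were pooled with that sample and incubated with 200 nmole of a random double-stranded 16-mer DNA library in Tris/NaCl/DTT/glycerol buffer at room temperature for 30 min. Washing, 0.1% formaldehyde crosslinking, proximity ligation, PCR and Illumina NextSeq500 sequencing followed.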

In another test the target is ETV5 (Homo sapiens, UniProt P41161 1-510). Particulars: protein: recombinant; tags: N-terminal GST; dsDNA, one strand shown. In outline: as §1
Sequence of ETV5 (P41161 whole entry): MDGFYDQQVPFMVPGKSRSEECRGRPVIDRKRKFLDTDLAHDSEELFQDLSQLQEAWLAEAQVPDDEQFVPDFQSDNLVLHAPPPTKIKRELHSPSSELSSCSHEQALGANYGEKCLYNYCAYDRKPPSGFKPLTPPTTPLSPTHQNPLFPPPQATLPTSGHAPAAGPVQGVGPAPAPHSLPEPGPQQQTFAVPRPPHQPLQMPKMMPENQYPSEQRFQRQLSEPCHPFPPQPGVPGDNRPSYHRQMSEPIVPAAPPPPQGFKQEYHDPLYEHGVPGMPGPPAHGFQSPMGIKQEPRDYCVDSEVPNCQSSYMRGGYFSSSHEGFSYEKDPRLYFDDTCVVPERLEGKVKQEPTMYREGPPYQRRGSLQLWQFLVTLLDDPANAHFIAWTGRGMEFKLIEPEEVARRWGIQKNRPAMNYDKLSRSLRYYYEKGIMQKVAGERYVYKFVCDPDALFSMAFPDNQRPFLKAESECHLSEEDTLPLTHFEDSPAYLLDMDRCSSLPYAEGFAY
Another test has as its target HSF1 (Homo sapiens, UniProt Q00613 1-529). Particulars: protein: recombinant; tags: N-terminal GST; chain copies: 3; dsDNA, one strand shown. The gist of the method:
as §1

A further test has as its target T2, SPIC (Homo sapiens, UniProt Q8N5J4 1-248).
T2 sequence: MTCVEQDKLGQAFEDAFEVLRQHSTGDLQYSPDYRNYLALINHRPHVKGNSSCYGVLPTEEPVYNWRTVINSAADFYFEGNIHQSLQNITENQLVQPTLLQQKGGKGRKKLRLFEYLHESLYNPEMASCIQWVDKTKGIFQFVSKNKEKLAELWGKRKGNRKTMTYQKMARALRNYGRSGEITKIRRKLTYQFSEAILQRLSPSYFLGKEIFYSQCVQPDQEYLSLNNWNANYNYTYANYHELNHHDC
As to conditions: protein: recombinant; tags: N-terminal GST; dsDNA, one strand shown. In outline: as §1

The target in a further test is ELF4 (Homo sapiens, UniProt Q99607 1-663). As to conditions: protein: recombinant; tags: N-terminal GST; dsDNA, one strand shown. In outline:
as §1

The next test concerns the target T3, ELK4 (Homo sapiens, UniProt P28324-2 1-405).
T3 sequence: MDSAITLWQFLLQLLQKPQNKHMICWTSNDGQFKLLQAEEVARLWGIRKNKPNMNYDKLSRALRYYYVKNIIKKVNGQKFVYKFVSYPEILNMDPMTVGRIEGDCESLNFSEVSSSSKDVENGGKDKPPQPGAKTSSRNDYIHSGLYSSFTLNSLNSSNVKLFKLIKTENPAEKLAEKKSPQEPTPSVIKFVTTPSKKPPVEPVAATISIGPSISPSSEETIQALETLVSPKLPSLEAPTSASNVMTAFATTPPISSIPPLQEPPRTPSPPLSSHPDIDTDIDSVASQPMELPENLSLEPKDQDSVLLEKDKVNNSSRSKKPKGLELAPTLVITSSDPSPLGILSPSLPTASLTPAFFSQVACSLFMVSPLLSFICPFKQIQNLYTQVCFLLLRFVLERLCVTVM
As to conditions: protein: recombinant; tags: N-terminal GST; dsDNA, one strand shown. In outline:
as §1

In a further test the target is T4, ETV2 (Homo sapiens, UniProt O00321 1-342).
T4 sequence: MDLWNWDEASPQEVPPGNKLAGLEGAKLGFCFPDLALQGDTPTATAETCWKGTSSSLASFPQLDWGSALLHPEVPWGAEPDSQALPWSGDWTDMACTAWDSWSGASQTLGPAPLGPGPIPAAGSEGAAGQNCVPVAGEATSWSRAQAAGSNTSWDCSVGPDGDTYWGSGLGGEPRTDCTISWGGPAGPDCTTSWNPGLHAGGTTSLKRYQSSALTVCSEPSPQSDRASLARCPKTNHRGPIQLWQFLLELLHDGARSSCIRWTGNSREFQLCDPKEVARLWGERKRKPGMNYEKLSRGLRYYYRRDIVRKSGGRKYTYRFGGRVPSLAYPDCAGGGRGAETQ
As to conditions: protein: recombinant; tags: N-terminal GST; dsDNA, one strand shown. In outline:
as §1

The next test concerns the target T5, ELF3 (Homo sapiens, UniProt P78545 1-371).
T5 sequence: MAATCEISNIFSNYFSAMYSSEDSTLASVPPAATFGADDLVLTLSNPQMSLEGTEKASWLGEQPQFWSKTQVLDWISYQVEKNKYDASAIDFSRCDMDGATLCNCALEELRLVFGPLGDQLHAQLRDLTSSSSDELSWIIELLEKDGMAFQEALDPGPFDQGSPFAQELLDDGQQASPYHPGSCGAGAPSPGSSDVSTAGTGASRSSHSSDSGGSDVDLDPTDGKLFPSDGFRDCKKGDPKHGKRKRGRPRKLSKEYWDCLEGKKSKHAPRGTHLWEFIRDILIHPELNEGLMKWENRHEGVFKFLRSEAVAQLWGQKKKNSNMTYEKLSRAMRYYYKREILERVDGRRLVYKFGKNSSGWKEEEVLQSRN
As to conditions: protein: recombinant; tags: N-terminal GST; dsDNA, one strand shown. In outline:
as §1

Another test deals with CRX (Homo sapiens, UniProt O43186 1-299). Particulars: protein: recombinant; tags: N-terminal GST; dsDNA, one strand shown. The gist of the method: as §1
Sequence of CRX (O43186 whole entry): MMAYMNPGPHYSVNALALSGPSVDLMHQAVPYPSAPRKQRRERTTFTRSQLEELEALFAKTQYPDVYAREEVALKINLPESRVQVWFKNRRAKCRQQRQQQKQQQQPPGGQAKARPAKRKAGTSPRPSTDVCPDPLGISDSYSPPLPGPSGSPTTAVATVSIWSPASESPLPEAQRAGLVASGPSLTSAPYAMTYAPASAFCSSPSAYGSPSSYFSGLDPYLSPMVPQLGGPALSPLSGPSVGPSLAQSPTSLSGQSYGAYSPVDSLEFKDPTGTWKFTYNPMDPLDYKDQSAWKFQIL
The target in the next test is ETV1 (Homo sapiens, UniProt P50549 1-477). Particulars: protein: recombinant; tags: N-terminal GST; dsDNA, one strand shown. In outline: as §1
Sequence of ETV1 (P50549 whole entry): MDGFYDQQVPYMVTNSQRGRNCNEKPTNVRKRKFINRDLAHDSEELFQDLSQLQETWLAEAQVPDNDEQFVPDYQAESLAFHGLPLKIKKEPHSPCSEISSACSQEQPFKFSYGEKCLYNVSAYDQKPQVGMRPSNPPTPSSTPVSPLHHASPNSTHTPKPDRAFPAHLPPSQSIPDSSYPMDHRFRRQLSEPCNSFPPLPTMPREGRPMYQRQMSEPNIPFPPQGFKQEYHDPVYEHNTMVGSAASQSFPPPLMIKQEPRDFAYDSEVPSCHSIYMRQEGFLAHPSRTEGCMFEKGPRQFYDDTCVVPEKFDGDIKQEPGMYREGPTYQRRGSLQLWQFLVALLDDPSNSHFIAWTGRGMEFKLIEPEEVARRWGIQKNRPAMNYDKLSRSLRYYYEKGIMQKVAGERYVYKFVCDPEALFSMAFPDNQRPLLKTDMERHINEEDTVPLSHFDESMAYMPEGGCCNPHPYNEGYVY
The target in the next test is T6, ERF (Homo sapiens, UniProt P50548 1-548).
T6 sequence: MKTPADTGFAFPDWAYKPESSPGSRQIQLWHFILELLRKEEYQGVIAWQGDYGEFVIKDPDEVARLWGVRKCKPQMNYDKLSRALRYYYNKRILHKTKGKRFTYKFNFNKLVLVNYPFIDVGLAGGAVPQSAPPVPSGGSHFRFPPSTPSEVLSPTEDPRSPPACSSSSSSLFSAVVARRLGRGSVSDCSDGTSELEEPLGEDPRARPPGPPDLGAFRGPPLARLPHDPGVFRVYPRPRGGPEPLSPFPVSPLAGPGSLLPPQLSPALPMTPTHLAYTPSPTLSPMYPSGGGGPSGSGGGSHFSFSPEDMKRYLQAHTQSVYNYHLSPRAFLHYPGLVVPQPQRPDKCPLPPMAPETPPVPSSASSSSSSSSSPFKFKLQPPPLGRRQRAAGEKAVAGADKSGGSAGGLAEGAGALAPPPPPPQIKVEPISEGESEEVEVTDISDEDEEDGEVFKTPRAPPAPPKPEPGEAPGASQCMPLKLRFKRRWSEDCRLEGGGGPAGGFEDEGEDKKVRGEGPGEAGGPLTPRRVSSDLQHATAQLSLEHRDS
As to conditions: protein: recombinant; tags: N-terminal GST; dsDNA, one strand shown. The gist of the method: as §1

The target of another test is T7, ETV3L (Homo sapiens, UniProt Q6ZN32 1-361).
T7 sequence: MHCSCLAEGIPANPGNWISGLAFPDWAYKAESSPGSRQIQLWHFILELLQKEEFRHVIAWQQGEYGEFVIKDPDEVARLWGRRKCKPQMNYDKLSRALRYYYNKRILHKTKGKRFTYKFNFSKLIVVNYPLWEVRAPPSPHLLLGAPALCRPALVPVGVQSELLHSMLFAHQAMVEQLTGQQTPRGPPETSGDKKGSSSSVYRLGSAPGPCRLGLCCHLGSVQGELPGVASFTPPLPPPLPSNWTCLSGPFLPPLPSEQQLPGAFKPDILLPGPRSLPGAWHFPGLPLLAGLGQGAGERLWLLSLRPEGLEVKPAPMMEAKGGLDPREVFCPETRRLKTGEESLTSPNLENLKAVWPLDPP
Particulars: protein: recombinant; tags: N-terminal GST; dsDNA, one strand shown. The gist of the method:
as §1

The next test deals with T8, ETS2 (Homo sapiens, UniProt P15036 1-469).
T8 sequence: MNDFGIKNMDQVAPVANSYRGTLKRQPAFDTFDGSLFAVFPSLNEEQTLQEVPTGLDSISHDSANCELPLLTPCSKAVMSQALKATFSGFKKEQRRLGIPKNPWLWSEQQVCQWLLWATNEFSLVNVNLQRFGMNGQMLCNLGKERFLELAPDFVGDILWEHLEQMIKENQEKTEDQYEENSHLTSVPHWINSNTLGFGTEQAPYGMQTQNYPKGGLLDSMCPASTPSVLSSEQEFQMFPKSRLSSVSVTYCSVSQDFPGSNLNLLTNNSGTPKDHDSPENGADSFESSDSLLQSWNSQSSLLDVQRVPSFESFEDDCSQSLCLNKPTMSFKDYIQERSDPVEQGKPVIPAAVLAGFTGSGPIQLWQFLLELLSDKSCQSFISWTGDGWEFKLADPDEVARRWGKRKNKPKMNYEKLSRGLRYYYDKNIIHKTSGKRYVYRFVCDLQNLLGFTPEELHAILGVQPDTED
Particulars: protein: recombinant; tags: N-terminal GST; dsDNA, one strand shown. The gist of the method: as §1

Another test deals with T9, SPDEF (Homo sapiens, UniProt O95238 1-335).
T9 sequence: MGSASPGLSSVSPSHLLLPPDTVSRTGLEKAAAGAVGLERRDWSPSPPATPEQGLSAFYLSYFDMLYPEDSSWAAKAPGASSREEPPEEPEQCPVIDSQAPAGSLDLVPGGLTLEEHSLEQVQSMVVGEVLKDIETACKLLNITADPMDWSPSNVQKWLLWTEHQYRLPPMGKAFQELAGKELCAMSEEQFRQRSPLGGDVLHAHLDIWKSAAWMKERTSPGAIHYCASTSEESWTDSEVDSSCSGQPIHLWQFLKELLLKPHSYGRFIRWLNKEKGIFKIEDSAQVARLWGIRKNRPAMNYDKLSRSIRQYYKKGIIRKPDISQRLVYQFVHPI
Particulars: protein: recombinant; tags: N-terminal GST; dsDNA, one strand shown. The gist of the method:
as §1

The next test deals with T10, ETV7 (Homo sapiens, UniProt Q9Y603 1-341).
T10 sequence: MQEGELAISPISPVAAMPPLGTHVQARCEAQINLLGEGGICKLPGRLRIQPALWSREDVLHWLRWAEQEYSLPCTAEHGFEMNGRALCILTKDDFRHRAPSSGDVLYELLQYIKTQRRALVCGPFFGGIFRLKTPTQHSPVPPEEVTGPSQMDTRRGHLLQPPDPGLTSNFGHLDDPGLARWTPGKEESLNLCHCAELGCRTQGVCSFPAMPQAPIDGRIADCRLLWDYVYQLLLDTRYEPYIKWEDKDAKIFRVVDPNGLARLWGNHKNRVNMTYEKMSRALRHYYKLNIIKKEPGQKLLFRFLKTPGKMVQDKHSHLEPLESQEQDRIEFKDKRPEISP
Particulars: protein: recombinant; tags: N-terminal GST; dsDNA, one strand shown. The gist of the method: as §1

The target in a further test is T11, ELF5 (Homo sapiens, UniProt Q9UKW6-2 1-255).
T11 sequence: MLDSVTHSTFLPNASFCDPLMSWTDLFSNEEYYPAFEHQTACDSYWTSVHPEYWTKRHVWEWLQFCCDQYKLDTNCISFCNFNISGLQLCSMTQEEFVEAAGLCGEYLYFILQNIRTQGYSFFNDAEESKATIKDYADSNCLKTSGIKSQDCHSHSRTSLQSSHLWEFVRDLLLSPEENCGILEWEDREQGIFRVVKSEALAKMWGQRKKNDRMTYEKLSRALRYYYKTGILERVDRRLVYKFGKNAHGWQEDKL
As to conditions: protein: recombinant; tags: N-terminal GST; dsDNA, one strand shown. In outline:
as §1

Another test concerns the target T12, ETV3 (Homo sapiens, UniProt P41162-2 1-143).
T12 sequence: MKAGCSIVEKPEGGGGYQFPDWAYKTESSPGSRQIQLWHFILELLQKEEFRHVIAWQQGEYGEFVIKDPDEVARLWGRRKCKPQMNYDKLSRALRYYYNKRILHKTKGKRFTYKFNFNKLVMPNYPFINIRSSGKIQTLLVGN
As to conditions: protein: recombinant; tags: N-terminal GST; dsDNA, one strand shown. The gist of the method:
as §1

A further test concerns the target ETV6 (Homo sapiens, UniProt P41212 1-452). Particulars: protein: recombinant; tags: N-terminal GST; dsDNA, one strand shown. The gist of the method:
as §1

Sequence of ELF4 (Q99607 whole entry): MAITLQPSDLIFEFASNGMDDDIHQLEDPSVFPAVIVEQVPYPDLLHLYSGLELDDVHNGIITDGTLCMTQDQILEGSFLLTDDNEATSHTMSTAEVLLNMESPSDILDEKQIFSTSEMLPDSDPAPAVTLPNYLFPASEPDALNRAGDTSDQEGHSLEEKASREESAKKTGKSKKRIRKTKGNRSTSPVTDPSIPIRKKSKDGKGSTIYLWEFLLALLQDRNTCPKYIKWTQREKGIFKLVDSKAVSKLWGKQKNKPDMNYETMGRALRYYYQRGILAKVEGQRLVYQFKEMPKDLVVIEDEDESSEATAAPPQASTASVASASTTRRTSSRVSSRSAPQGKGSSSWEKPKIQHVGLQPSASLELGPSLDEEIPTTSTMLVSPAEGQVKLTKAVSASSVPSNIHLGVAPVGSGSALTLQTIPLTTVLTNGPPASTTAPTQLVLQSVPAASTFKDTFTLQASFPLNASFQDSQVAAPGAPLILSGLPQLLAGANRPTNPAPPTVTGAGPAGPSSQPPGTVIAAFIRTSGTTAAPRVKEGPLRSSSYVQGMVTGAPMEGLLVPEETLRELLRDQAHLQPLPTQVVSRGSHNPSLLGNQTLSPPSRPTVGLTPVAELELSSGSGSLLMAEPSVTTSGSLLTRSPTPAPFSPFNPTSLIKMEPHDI
Sequence of HSF1 (Q00613 whole entry): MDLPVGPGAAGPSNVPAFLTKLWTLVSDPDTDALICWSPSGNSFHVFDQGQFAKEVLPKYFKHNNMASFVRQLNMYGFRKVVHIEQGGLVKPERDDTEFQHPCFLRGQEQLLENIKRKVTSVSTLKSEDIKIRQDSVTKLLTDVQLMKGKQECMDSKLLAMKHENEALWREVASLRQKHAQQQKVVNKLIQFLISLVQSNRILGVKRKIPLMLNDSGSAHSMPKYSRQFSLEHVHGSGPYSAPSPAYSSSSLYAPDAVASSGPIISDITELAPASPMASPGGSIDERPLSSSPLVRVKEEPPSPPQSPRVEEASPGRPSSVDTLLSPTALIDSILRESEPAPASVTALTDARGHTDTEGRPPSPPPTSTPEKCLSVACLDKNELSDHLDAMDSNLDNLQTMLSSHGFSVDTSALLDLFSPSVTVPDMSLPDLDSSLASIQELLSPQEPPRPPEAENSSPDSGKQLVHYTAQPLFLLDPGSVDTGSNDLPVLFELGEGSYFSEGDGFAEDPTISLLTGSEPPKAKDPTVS
Sequence of ETV6 (P41212 whole entry): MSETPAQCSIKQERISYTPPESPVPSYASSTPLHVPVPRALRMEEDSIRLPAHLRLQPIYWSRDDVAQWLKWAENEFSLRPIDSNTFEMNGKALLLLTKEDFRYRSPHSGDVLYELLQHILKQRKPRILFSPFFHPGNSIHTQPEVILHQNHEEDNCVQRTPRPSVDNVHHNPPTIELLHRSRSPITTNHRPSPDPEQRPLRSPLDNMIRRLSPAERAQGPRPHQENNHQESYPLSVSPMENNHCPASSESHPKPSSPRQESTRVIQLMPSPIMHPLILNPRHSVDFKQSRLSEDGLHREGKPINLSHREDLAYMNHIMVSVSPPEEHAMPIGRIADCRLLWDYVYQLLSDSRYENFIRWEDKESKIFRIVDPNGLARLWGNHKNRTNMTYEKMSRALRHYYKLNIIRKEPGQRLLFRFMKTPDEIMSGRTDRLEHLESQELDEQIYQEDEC

Regarding TAATAC, the binding signal is 1.12 fold enrichment (6-mer frequency, TF over GST control) in the test with FEV; 1.04 fold enrichment (6-mer frequency, TF over GST control) with ETV5; 1.63 fold enrichment (6-mer frequency, TF over GST control) in the test with HSF1; 1.12 fold enrichment (6-mer frequency, TF over GST control) in the test with SPIC; 1.14 fold enrichment (6-mer frequency, TF over GST control) with ELF4; 1.04 fold enrichment (6-mer frequency, TF over GST control) with ELK4. The binding signal with ETV2 was 1.16 fold enrichment (6-mer frequency, TF over GST control); with ELF3, 1.05 fold enrichment (6-mer frequency, TF over GST control); with CRX, 2.45 fold enrichment (6-mer frequency, TF over GST control); with ETV1, 1.11 fold enrichment (6-mer frequency, TF over GST control); in the test with ERF, 1.14 fold enrichment (6-mer frequency, TF over GST control); with ETV3L it was 1.1 fold enrichment (6-mer frequency, TF over GST control). Moreover, the binding signal was 1.12 fold enrichment (6-mer frequency, TF over GST control) with ETS2; 1.12 fold enrichment (6-mer frequency, TF over GST control) in the test with SPDEF; 1.11 fold enrichment (6-mer frequency, TF over GST control) with ETV7; 1.09 fold enrichment (6-mer frequency, TF over GST control) with ELF5; 1.03 fold enrichment (6-mer frequency, TF over GST control) with ETV3; 1.12 fold enrichment (6-mer frequency, TF over GST control) with ETV6.
